Assay results published in publication PMC9911399, “Two distinct binding modes provide the RNA-binding protein RbFox with extraordinary sequence specificity”.
Where a chain is given by its changes, count along the chain named. In all, about 16,000 sequences were measured (“ka relative to ugcaugu”: median about 0.096, highest 2% from about 0.35 on). For the sample, the highest values were picked, then their nearest neighbours and some sequences at random.

T1: RBFOX1 RRM RbFoxmut (Fox-RRM*) (Homo sapiens, UniProt Q9NWB1 109-208, R118D;E147R;N151S;E152T)
T1 sequence: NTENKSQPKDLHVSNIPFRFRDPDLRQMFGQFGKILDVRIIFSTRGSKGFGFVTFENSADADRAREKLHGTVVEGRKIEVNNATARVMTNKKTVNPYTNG

B1: AGCCUAC (DNA:RNA)
RNA: GGGAGACCGGAAUUCAGAUUGUCCAGCCUACUUAAAUCCCGUCGUAGCCACCA
DNA 1: CAATCTGAATTCCGGTCTCCC
DNA 2: TGGTGGCTACGACGGGATT
B2: CCUGUCC (DNA:RNA)
RNA: B1 RNA with A25C, G26C, C27U, C28G, A30C
DNA 1: CAATCTGAATTCCGGTCTCCC
DNA 2: TGGTGGCTACGACGGGATT
B3: GAUUAGG (DNA:RNA)
RNA: GGGAGACCGGAAUUCAGAUUGUCCGAUUAGGUUAAAUCCCGUCGUAGCCACCA
DNA 1: CAATCTGAATTCCGGTCTCCC
DNA 2: TGGTGGCTACGACGGGATT
B4: CGCAGCG (DNA:RNA)
RNA: B1 RNA with A25C, C28A, U29G, A30C, C31G
DNA 1: CAATCTGAATTCCGGTCTCCC
DNA 2: TGGTGGCTACGACGGGATT
B5: UGCCUCC (DNA:RNA)
RNA: B1 RNA with A25U, A30C
DNA 1: CAATCTGAATTCCGGTCTCCC
DNA 2: TGGTGGCTACGACGGGATT
B6: UGCUGCC (DNA:RNA)
RNA: B1 RNA with A25U, C28U, U29G, A30C
DNA 1: CAATCTGAATTCCGGTCTCCC
DNA 2: TGGTGGCTACGACGGGATT
B7: UGUAGCC (DNA:RNA)
RNA: B1 RNA with A25U, C27U, C28A, U29G, A30C
DNA 1: CAATCTGAATTCCGGTCTCCC
DNA 2: TGGTGGCTACGACGGGATT
B8: AUUUGCC (DNA:RNA)
RNA: B1 RNA with G26U, C27U, C28U, U29G, A30C
DNA 1: CAATCTGAATTCCGGTCTCCC
DNA 2: TGGTGGCTACGACGGGATT
B9: UGCCUUG (DNA:RNA)
RNA: B1 RNA with A25U, A30U, C31G
DNA 1: CAATCTGAATTCCGGTCTCCC
DNA 2: TGGTGGCTACGACGGGATT
B10: UGUUGCC (DNA:RNA)
RNA: B1 RNA with A25U, C27U, C28U, U29G, A30C
DNA 1: CAATCTGAATTCCGGTCTCCC
DNA 2: TGGTGGCTACGACGGGATT
B11: UGGCCUC (DNA:RNA)
RNA: B1 RNA with A25U, C27G, U29C, A30U
DNA 1: CAATCTGAATTCCGGTCTCCC
DNA 2: TGGTGGCTACGACGGGATT
B12: UGGCCUG (DNA:RNA)
RNA: B1 RNA with A25U, C27G, U29C, A30U, C31G
DNA 1: CAATCTGAATTCCGGTCTCCC
DNA 2: TGGTGGCTACGACGGGATT
B13: AUUGCCU (DNA:RNA)
RNA: B1 RNA with G26U, C27U, C28G, U29C, A30C, C31U
DNA 1: CAATCTGAATTCCGGTCTCCC
DNA 2: TGGTGGCTACGACGGGATT
B14: UUGCCUG (DNA:RNA)
RNA: B1 RNA with A25U, G26U, C27G, U29C, A30U, C31G
DNA 1: CAATCTGAATTCCGGTCTCCC
DNA 2: TGGTGGCTACGACGGGATT
B15: CAUUGCC (DNA:RNA)
RNA: B3 RNA with G25C, A29G, G30C, G31C
DNA 1: CAATCTGAATTCCGGTCTCCC
DNA 2: TGGTGGCTACGACGGGATT
B16: UGUGGCC (DNA:RNA)
RNA: B1 RNA with A25U, C27U, C28G, U29G, A30C
DNA 1: CAATCTGAATTCCGGTCTCCC
DNA 2: TGGTGGCTACGACGGGATT
B17: AGACGGA (DNA:RNA)
RNA: B1 RNA with C27A, U29G, A30G, C31A
DNA 1: CAATCTGAATTCCGGTCTCCC
DNA 2: TGGTGGCTACGACGGGATT
B18: CACCGUU (DNA:RNA)
RNA: B1 RNA with A25C, G26A, U29G, A30U, C31U
DNA 1: CAATCTGAATTCCGGTCTCCC
DNA 2: TGGTGGCTACGACGGGATT
B19: GUGUCCA (DNA:RNA)
RNA: B3 RNA with A26U, U27G, A29C, G30C, G31A
DNA 1: CAATCTGAATTCCGGTCTCCC
DNA 2: TGGTGGCTACGACGGGATT
B20: CCCAAUU (DNA:RNA)
RNA: B1 RNA with A25C, G26C, C28A, U29A, A30U, C31U
DNA 1: CAATCTGAATTCCGGTCTCCC
DNA 2: TGGTGGCTACGACGGGATT

target: T1, RBFOX1 RRM RbFoxmut (Fox-RRM*); test: EMSA; HiTS-Eq, 1 nM pool, 10 min; buffer printed only for the single-RNA assays: 10 mM Tris pH 7.5, 150 mM NaCl, 3.4 mM EDTA, 0.001% NP-40, 30 C; settings: tags: His6 N-terminal (pET28a); label: 5' 32P
In short: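 Purified wild-type or mutant RbFox RRM at increasing concentrations was equilibrated with 1 nM of 5′-radiolabelled RNA carrying 7 randomized nucleotides for 10 min in 50 µL. Unbound RNA was separated by 8% native PAGE and sequenced. Relative association constants came from read-count changes of each RNA species compared with the control reaction, normalised to the cognate motif.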

Row | Binder | binding signal
1 | B1 | 0.0767 KA relative to UGCAUGU
2 | B2 | 0.074 KA relative to UGCAUGU
3 | B3 | 0.0809 KA relative to UGCAUGU
4 | B4 | 0.135 KA relative to UGCAUGU
5 | B5 | 0.155 KA relative to UGCAUGU
6 | B6 | 0.298 KA relative to UGCAUGU
7 | B7 | 0.141 KA relative to UGCAUGU
8 | B8 | 0.257 KA relative to UGCAUGU
9 | B9 | 1.27 KA relative to UGCAUGU
10 | B10 | 0.296 KA relative to UGCAUGU
11 | B11 | 0.106 KA relative to UGCAUGU
12 | B12 | 0.359 KA relative to UGCAUGU
13 | B13 | 0.108 KA relative to UGCAUGU
14 | B14 | 0.377 KA relative to UGCAUGU
15 | B15 | 0.374 KA relative to UGCAUGU
16 | B16 | 0.263 KA relative to UGCAUGU
17 | B17 | 0.0873 KA relative to UGCAUGU
18 | B18 | 0.0894 KA relative to UGCAUGU
19 | B19 | 0.121 KA relative to UGCAUGU
20 | B20 | 0.0634 KA relative to UGCAUGU
